TDP1 cell CPT = qHTS for Inhibitors of human tyrosyl-DNA phosphodiesterase 1 (TDP1): qHTS in cells in presence of CPT; hit rate 12% among 420,000; chicken DT40 Tdp1-/-;hTDP1 cells + 20 nM CPT, ATP luminescence, 48 h; Potency, µM (titrated, usually from 46.2 µM), usual class: inhibitors; note: nearly all actives have a fitted effect of over 55% in size
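Cell growth measured by CellTiter-Glo luminescence after a minimum 48 h, 37 C compound exposure with 20 nM CPT in Tdp1-knockout DT40 cells stably expressing hTDP1, seeded 400/well; qHTS titration format.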
DT40 TDP1 no CPT = qHTS for Inhibitors of human tyrosyl-DNA phosphodiesterase 1 (TDP1): qHTS in cells in absence of CPT. DT40 Tdp1-/- hTDP1 cells, no CPT, ATP luminescence, 48 h. Potency, µM (titrated, usually from 46.2 µM), most hits filed as inhibitors. hit rate 15% among 420,000; note: nearly all actives have a fitted effect of over 55% in size
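A cellular qHTS used chicken DT40 cells lacking endogenous Tdp1 but carrying stably transfected human TDP1. Compounds were applied without camptothecin, and cell growth kinetics were judged by ATP-dependent luminescence after ≥48 hr.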
HT1080 IDH1KD tx = qHTS for induction of synthetic lethality in tumor cells producing 2HG: qHTS for the HT-1080-IDH1KD cell line | Potency, µM (series often up to 46.1 µM), actives largely listed as cytotoxic | hit rate 2% among 360,000 | HT-1080 IDH1 knockdown viability, ATP luminescence, 48 h
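Luminescent ATP read-out (CellTiter-Glo, 10 min at room temperature) after 48 h compound exposure at 37 °C gave viability of IDH1-knockdown HT-1080 cells. Activity was normalised to DMSO and cell-free wells, then fitted as concentration-response curves.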
HT1080-NT tox = qHTS for induction of synthetic lethality in tumor cells producing 2HG: qHTS for the HT-1080-NT fibrosarcoma cell line | hit rate 1.6% among 360,000 | Potency, µM (series often up to 46.1 µM), actives largely listed as cytotoxic | HT-1080-NT fibrosarcoma viability, CellTiter-Glo ATP luminescence, 48 h | AID 686970, 2013;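 note: NT is the 2HG producing partner of a matched IDH1 knockdown line; nearly all actives have a fitted effect of over 55% in size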
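Toxicity toward the 2HG-producing NT line was scored as %Activity, normalised to DMSO and no-cell wells, from CellTiter-Glo luminescence after 48 hours' treatment.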
IL-1B inflam inh = qHTS for Inhibitors of Inflammasome Signaling: IL-1-beta AlphaLISA Primary Screen; activity change, % at 57.5 µM; THP-1 LPS/ATP IL-1B secretion, AlphaLISA, 16 h; hits give low values; hit rate 4.7% among 360,000; in the data active = activity change below about -50%; inconclusive = mostly about -30% to -49%
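Secreted IL-1B measured by AlphaLISA bead assay after 16 h compound exposure of THP-1 cells; compounds (final up to 57.5 uM) added 1 h before LPS (250 ng/mL) and ATP (1.25 mM) stimulation; lower signal means less secretion.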
Of the large screens only hits and unclear results are named; the others gave an inactive call. Compounds with a hit are over-represented: about 19% of the library has one in this group of screens. Unless noted, calls come from the whole dose curve; as a rule, active = well fitted curve in the direction sought with a large enough effect; inconclusive = small, poorly fitted or top-dose-only effect, or another doubt; inactive = no such curve, though single readings can be large; an effect the other way counts as inactive or inconclusive.

CC(=O)Nc1ccc(S(=O)(=O)N2CCN(C(=O)Cc3ccccc3)CC2)cc1	TDP1 cell CPT 12µM, DT40 TDP1 no CPT inconclusive
Cc1ccc2c(c1)N(C(=O)CCC(=O)N1CCN(c3ccccc3)CC1)CCO2	TDP1 cell CPT inconclusive, DT40 TDP1 no CPT inconclusive
COc1ccc(-c2csc3ncnc(N4CCN(S(=O)(=O)c5cccc(C(F)(F)F)c5)CC4)c23)cc1	TDP1 cell CPT inconclusive, DT40 TDP1 no CPT inconclusive
O=C(CCc1nc(-c2ccccc2Cl)no1)NCc1ccco1	none
Cc1ccn2c(NC3CCCC3)c(-c3ccncc3)nc2c1	TDP1 cell CPT inconclusive, DT40 TDP1 no CPT inconclusive
Cc1ccccc1Nc1nnc(SCC(=O)NCC2CCCO2)s1 (stereo not drawn)	none
Cc1ccc(NC(=O)C2CCCN2S(=O)(=O)c2cccc3nsnc23)c(Br)c1 (stereo not drawn)	TDP1 cell CPT inconclusive, DT40 TDP1 no CPT 21µM (no result: HT1080 IDH1KD tx, HT1080-NT tox, IL-1B inflam inh)
COc1cccc(OC)c1OCC(C)CNCC1CCCO1 (stereo not drawn)	none
COc1ccc(C2c3[nH]c4ccccc4c3CCN2C(=O)CCC2CCCC2)cc1 (stereo not drawn)	TDP1 cell CPT 21µM, DT40 TDP1 no CPT inconclusive (no result: HT1080 IDH1KD tx, HT1080-NT tox, IL-1B inflam inh)
COc1ccc(CCNC(=O)CC2SC(=NCc3ccccc3)NC2=O)cc1 (stereo not drawn)	none
CCOC(=O)C1=C(C)N(c2ccc(C)cc2)C(=O)/C1=C\c1ccc(O)c(OC)c1	TDP1 cell CPT 14.6µM, DT40 TDP1 no CPT 20.6µM
O=C(NCc1ccco1)C12CN(Cc3ccccc3)CC1C(c1cccc([N+](=O)[O-])c1)=NO2 (stereo not drawn)	TDP1 cell CPT inconclusive, DT40 TDP1 no CPT 18µM
CCOC(=O)c1ccccc1OCc1cc(C2Nc3ccccc3C(=O)N2c2cccc3ccccc23)ccc1OC (stereo not drawn)	DT40 TDP1 no CPT inconclusive (no result: HT1080 IDH1KD tx, HT1080-NT tox, IL-1B inflam inh)
CCOc1cc(/C=C2\C(=O)N(Cc3ccco3)C(C)=C2C(=O)OC)ccc1O	TDP1 cell CPT inconclusive, DT40 TDP1 no CPT inconclusive, HT1080-NT tox inconclusive, IL-1B inflam inh -104.6
COc1ccc(Cc2noc(CN(C)CC(O)c3ccccc3)n2)cc1OC (stereo not drawn)	none
CCN(CC)S(=O)(=O)c1ccc(C)c(NC(=S)N2CCN(c3ccccn3)CC2)c1	TDP1 cell CPT 18µM, DT40 TDP1 no CPT 15µM, IL-1B inflam inh -73
CCOC(=O)[C@]12CCC=C1N(Cc1ccc3c(c1)OCO3)C(=O)[C@H](CC(=O)NCc1cccc(C(F)(F)F)c1)C2	TDP1 cell CPT 20.6µM, DT40 TDP1 no CPT 23.1µM, HT1080 IDH1KD tx inconclusive, HT1080-NT tox inconclusive
CCCCC[C@H](C)N1C[C@@H](COCc2ccccc2)Oc2cc(N3CCC[C@H]3CO)ccc2S1(=O)=O	TDP1 cell CPT inconclusive, DT40 TDP1 no CPT inconclusive, HT1080 IDH1KD tx inconclusive, HT1080-NT tox inconclusive
CCN(C[C@H]1N[C@@](Cc2ccccc2)(C(=O)OC)[C@H]2C(=O)N(Cc3ccccc3)C(=O)[C@@H]12)S(=O)(=O)c1ccc(C)cc1	TDP1 cell CPT 16.4µM, DT40 TDP1 no CPT 20.6µM
O=C(CSc1nnc(-c2ccccn2)n1Cc1ccco1)c1ccc(-c2ccccc2)cc1	TDP1 cell CPT 29µM, DT40 TDP1 no CPT inconclusive
Cc1cc(C(=O)N2CCCC(C(=O)c3ccc4ccccc4c3)C2)nn1C (stereo not drawn)	TDP1 cell CPT inconclusive, DT40 TDP1 no CPT 20.6µM
CN(C)C(=S)Nn1c(-c2ccccc2)nc2ccccc2c1=O	none
